# The supplement of paper PMC4466140
# Tests used:
# Assay in all cases: SPOT peptide array binding signal intensity (averaged, normalized) (arbitrary units (background-subtracted, floor 0; scale differs between SH3 domains)); higher = stronger binding of the SH3 domain to the peptide
# CaNbp2 = target: CaNbp2
# How it was run: (§1)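 Cellulose membranes carried synthetic 15-mer peptides with cysteines swapped for serines. These were incubated overnight at 4°C with 10 μg/ml of GST-fused SH3 domains from four yeast species in TBS-based blocking buffer. Binding signal, detected with anti-GST antibody and quantified in Genespotter, is the normalized, background-subtracted spot intensity averaged over replicates, in arbitrary units specific to each domain.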
# CaRvs167 = target: CaRvs167
# How it was run: as §1
# CaRvs167-3 = target: CaRvs167-3
# How it was run: as §1
# CaSho1 = target: CaSho1
# How it was run: as §1
# CaSla1-D1-D2 = target: CaSla1-D1-D2
# How it was run: as §1
# CaSla1-D3 = target: CaSla1-D3
# How it was run: as §1
# ScAbp1 = target: ScAbp1
# How it was run: as §1
# ScBbc1 = target: ScBbc1
# How it was run: as §1
# ScBem1-D1 = target: ScBem1-D1
# How it was run: as §1
# ScBzz1-D1 = target: ScBzz1-D1
# How it was run: as §1
# ScBzz1-D2 = target: ScBzz1-D2
# How it was run: as §1
# ScCyk3 = target: ScCyk3
# How it was run: as §1
# ScFus1 = target: ScFus1
# How it was run: as §1
# ScHof1 = target: ScHof1
# How it was run: as §1
# ScHse1 = target: ScHse1
# How it was run: as §1
# ScLsb1 = target: ScLsb1
# How it was run: as §1
# ScLsb2 = target: ScLsb2
# How it was run: as §1
# ScLsb3 = target: ScLsb3
# How it was run: as §1
# ScLsb4 = target: ScLsb4
# How it was run: as §1
# ScMyo3 = target: ScMyo3
# How it was run: as §1
# ScMyo5 = target: ScMyo5
# How it was run: as §1
# ScNbp2 = target: ScNbp2
# How it was run: as §1
# ScPex13 = target: ScPex13
# How it was run: as §1
# ScRvs167 = target: ScRvs167
# How it was run: as §1
# ScSho1 = target: ScSho1
# How it was run: as §1
# ScSla1-D1-D2 = target: ScSla1-D1-D2
# How it was run: as §1
# ScSla1-D3 = target: ScSla1-D3
# How it was run: as §1
# SpAbp1-D1 = target: SpAbp1-D1
# How it was run: as §1
# SpBbc1 = target: SpBbc1
# How it was run: as §1
# SpBzz1-D1 = target: SpBzz1-D1
# How it was run: as §1
# SpBzz1-D2 = target: SpBzz1-D2
# How it was run: as §1
# SpCyk3 = target: SpCyk3
# How it was run: as §1
# SpHof1 = target: SpHof1
# How it was run: as §1
# SpHof1-2 = target: SpHof1-2
# How it was run: as §1
# SpHof1-3 = target: SpHof1-3
# How it was run: as §1
# SpHse1 = target: SpHse1
# How it was run: as §1
# SpLsb1 = target: SpLsb1
# How it was run: as §1
# SpLsb4 = target: SpLsb4
# How it was run: as §1
# SpMyo1 = target: SpMyo1
# How it was run: as §1
# SpNbp2 = target: SpNbp2
# How it was run: as §1
# SpPex13 = target: SpPex13
# How it was run: as §1
# SpRvs167 = target: SpRvs167
# How it was run: as §1
# SpSla1-D1-D2 = target: SpSla1-D1-D2
# How it was run: as §1
# SpSla1-D3 = target: SpSla1-D3
# How it was run: as §1
binder,measurement,setting,value
FSRRQSMDIPSKNRN,SPOT peptide array binding signal intensity,CaNbp2,1460
same,SPOT peptide array binding signal intensity,CaRvs167,96.7
same,SPOT peptide array binding signal intensity,CaRvs167-3,1.75
same,SPOT peptide array binding signal intensity,CaSho1,691
same,SPOT peptide array binding signal intensity,CaSla1-D1-D2,982
same,SPOT peptide array binding signal intensity,CaSla1-D3,552
same,SPOT peptide array binding signal intensity,ScAbp1,74
same,SPOT peptide array binding signal intensity,ScBbc1,34
same,SPOT peptide array binding signal intensity,ScBem1-D1,88.5
same,SPOT peptide array binding signal intensity,ScBzz1-D1,48
same,SPOT peptide array binding signal intensity,ScBzz1-D2,102
same,SPOT peptide array binding signal intensity,ScCyk3,8.5
same,SPOT peptide array binding signal intensity,ScFus1,405
same,SPOT peptide array binding signal intensity,ScHof1,2
same,SPOT peptide array binding signal intensity,ScHse1,566
same,SPOT peptide array binding signal intensity,ScLsb1,56.8
same,SPOT peptide array binding signal intensity,ScLsb2,1
same,SPOT peptide array binding signal intensity,ScLsb3,350
same,SPOT peptide array binding signal intensity,ScLsb4,126
same,SPOT peptide array binding signal intensity,ScMyo3,41.5
same,SPOT peptide array binding signal intensity,ScMyo5,13
same,SPOT peptide array binding signal intensity,ScNbp2,846
same,SPOT peptide array binding signal intensity,ScPex13,586
same,SPOT peptide array binding signal intensity,ScRvs167,70.5
same,SPOT peptide array binding signal intensity,ScSho1,458
same,SPOT peptide array binding signal intensity,ScSla1-D1-D2,1260
same,SPOT peptide array binding signal intensity,ScSla1-D3,851
same,SPOT peptide array binding signal intensity,SpAbp1-D1,118
same,SPOT peptide array binding signal intensity,SpBbc1,17
same,SPOT peptide array binding signal intensity,SpBzz1-D1,573
same,SPOT peptide array binding signal intensity,SpBzz1-D2,16.8
same,SPOT peptide array binding signal intensity,SpCyk3,4
same,SPOT peptide array binding signal intensity,SpHof1,43.8
same,SPOT peptide array binding signal intensity,SpHof1-2,98
same,SPOT peptide array binding signal intensity,SpHof1-3,193
same,SPOT peptide array binding signal intensity,SpHse1,784
same,SPOT peptide array binding signal intensity,SpLsb1,15
same,SPOT peptide array binding signal intensity,SpLsb4,290
same,SPOT peptide array binding signal intensity,SpMyo1,32.5
same,SPOT peptide array binding signal intensity,SpNbp2,400
same,SPOT peptide array binding signal intensity,SpPex13,157
same,SPOT peptide array binding signal intensity,SpRvs167,34.5
same,SPOT peptide array binding signal intensity,SpSla1-D1-D2,30.5
same,SPOT peptide array binding signal intensity,SpSla1-D3,279
